Screening results deposited in PubChem by National Center for Advancing Translational Sciences (NCATS).
Compounds with a hit are over-represented: about 5.9% of the library has one in this group of screens.
HEK293 tox – cytotoxic in the GLP-1 receptor inverse agonist counter-screen; hit rate 0.13% among 410,000; HEK293 cAMP-luciferase reporter cells, luminescence, 24 h; Potency, µM (highest dose often 38.3 µM), without a hit: at the top dose activity change, negative = inhibition, hits mostly inhibitors; AID 624418;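 note: loss of luciferase light is scored as toxicity; % is set by controls: 0 for no effect and ±100 for the full control effect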
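Compound-treated cells are incubated 24 hr at 37 deg C under 5% CO2 after a 12 hour attachment period, then luciferase detection reagent is added and luminescence is measured following 12 min at room temperature; lowered signal indicates toxicity.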
GLP-1R inv ag – inverse agonists of human GLP-1 receptor | P43220 | HEK293 GLP-1R CRE-luciferase, luminescence, 24 h; GLP-1R form is constitutively active | Potency, µM (highest dose often 38.3 µM), for the others: at the highest dose activity change, negative = inhibition, hits mostly inhibitors | hit rate 1.6% among 410,000 | AID 624417; note: % is set by controls: 0 for no effect and ±100 for the full control effect; nearly all actives have a fitted effect of over 55% in size
Target sequence (P43220 whole entry, looked up): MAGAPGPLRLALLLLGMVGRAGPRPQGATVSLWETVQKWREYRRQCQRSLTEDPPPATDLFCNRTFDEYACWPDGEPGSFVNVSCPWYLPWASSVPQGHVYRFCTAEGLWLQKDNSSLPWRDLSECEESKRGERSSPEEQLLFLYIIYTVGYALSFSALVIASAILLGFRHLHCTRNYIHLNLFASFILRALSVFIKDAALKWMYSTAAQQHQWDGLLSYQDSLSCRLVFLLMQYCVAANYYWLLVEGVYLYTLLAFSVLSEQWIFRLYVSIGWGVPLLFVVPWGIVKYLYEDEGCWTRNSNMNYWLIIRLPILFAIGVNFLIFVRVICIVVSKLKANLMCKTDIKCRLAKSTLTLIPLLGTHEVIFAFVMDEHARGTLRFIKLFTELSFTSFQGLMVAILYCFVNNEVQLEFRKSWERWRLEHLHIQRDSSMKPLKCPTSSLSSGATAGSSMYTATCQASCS
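Stable HEK293 clone (constitutively active GLP-1R + cAMP-response luciferase); 200 cells/uL plated, 12 h pre-culture, compound 24 hr, 37 deg C/5% CO2; detection reagent 12 min RT; luminescence.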
VP16 counter – inhibits Gal4-VP16 luciferase reporter, ROR gamma counter-screen; Drosophila S2 Gal4-VP16 UAS-luciferase, luminescence, 20 h; Potency, µM (titrated, usually from 53.6 µM), for the others: at the top dose activity, negative = inhibition, hits mostly inhibitors; hit rate 3.5% among 310,000;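 note: Gal4-VP16 expression switched on by copper sulfate through the metallothionein promoter; % is set by controls: 0 for no effect and ±100 for the full control effect; nearly all actives have a fitted effect of over 50% in size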
GLP-1R agonist – activates the human GLP-1 receptor; HEK293 GLP-1R CRE-luciferase, luminescence, 4-6 h; cells express a hypersensitive GLP-1R form; Potency, µM (highest dose often 45.6 µM), inactives show at the top dose activation, most hits filed as activators; hit rate 0.007% among 380,000; note: % of control where 0% means no effect
RORgamma inh – ROR gamma (mouse) transcription inhibition. P51450. Drosophila S2 Gal4-RORgamma UAS-luciferase reporter, 20 h. Potency, µM (top dose mostly 53.6 µM), for the others: top-dose activity change, negative = inhibition, usual class: inhibitors. hit rate 5.4% among 310,000. AID 2551; note: % is set by controls: 0 for no effect and ±100 for the full control effect; nearly all actives have a fitted effect of over 60% in size
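Using a luciferase readout, inhibitors were identified by reduced reporter activity in Drosophila cells coexpressing a copper-inducible Gal4–ROR gamma fusion and UAS-driven Photinus luciferase, incubated 20 hr after 700 uM copper sulfate.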
* hit, by the source's call; ? = inconclusive; . = not tested or not shown; [ ] = dose if it differs, or a comment. Calls come from the whole dose curve; as a rule, active = well fitted curve in the direction sought with a large enough effect; inconclusive = small, poorly fitted or top-dose-only effect, or another doubt; inactive = no such curve, though single readings can be large; an effect the other way counts as inactive or inconclusive. Potency is the fitted concentration of half-maximal effect.

SMILES | HEK293 tox | GLP-1R inv ag | VP16 counter | GLP-1R agonist | RORgamma inh
O=C(CCNc1ccc(F)cc1)c1cccc([N+](=O)[O-])c1 | 12.0% | 0.0% | ? | -10.6% | 12.6µM*
COc1ccc(-n2c(-c3ccc(C)cc3)n[nH]c2=S)cc1 | -9.8% | 37.7% | 3.16µM* | -1.2% | 1.41µM*
CCCC(=O)NCC1(N(C)C)CCCCC1 | 2.3% | 11.9% | . | . | .
Nc1nc2c(ncn2C2CC(O)C(CO)O2)c(=O)[nH]1 (centres undefined) | . | . | 7.4% | . | -34.5%
O=C(Nc1ccc2c(c1)OCCO2)c1ccccc1F | -20.8% | ? | ? | -22.6% | ?
Cc1cc(-c2ccccc2)nc(N/N=C/c2ccccc2F)n1 | ? | ? | 17.8µM* | 6.0% | ?
C1=C(CN2CCOCC2)COc2c1cccc2OC[C@@H]1CNCCO1 | . | . | -6.8% | . | -10.6%
Cc1ccc(N=Nc2c(C)[nH]n(-c3ccccc3)c2=O)c(C)c1 | 13.5% | 10.5% | 17.8µM* | 3.7% | ?
CNC(=O)c1[nH]cnc1C(=O)N[C@@H](Cc1ccccc1)C(=O)OCc1ccccc1 | 9.2% | 8.7% | ? | -2.0% | 17.8µM*
COc1ccc(NC(=O)Cn2nc(C)c3c(C)n(-c4ccccc4)nc3c2=O)cc1OC | 9.3% | 3.7% | . | . | .
FC(F)(F)c1cccc(NC(=S)NNC(=S)Nc2cccc(C(F)(F)F)c2)c1 | . | . | -29.3% | . | -11.8%
COc1cc([N+](=O)[O-])cc(/C=N/NC(=O)c2cccnc2)c1O | 4.5% | -0.2% | -15.8% | -1.6% | -21.4%
CCOC(=O)c1cnc(-n2nc(C)cc2C)nc1NNc1nc(C)cc(C)n1 | -5.6% | -15.9% | ? | 3.5% | 3.98µM*
COC(=O)C1=C(c2ccccc2)c2ccccc2S(=O)(=O)N1CC(=O)Nc1ccc(F)c(F)c1 | -8.3% | ? | . | -6.1% | .
CC#CC[C@@H](C)[C@@H](O)/C=C/[C@H]1[C@H]2c3cccc(CCCC(=O)O)c3O[C@H]2C[C@@H]1O | . | . | . | 1.3% | .
COc1cccc(NC(=O)CN(C)C(=O)c2ccc(-c3ccc(Cl)cc3)o2)c1 | 7.8% | ? | . | 1.2% | .
COc1ccc(-c2nn(C)c3sc(C(=O)N4CCN(c5cc(Cl)ccc5C)CC4)cc23)cc1OC | -3.7% | 0.9% | . | . | .
COc1ccc(CNC(=O)c2cc3cc(S(=O)(=O)N4CCCCC4)ccc3n2C)c(OC)c1 | 0.0% | -3.7% | . | . | .
CCC(=O)NC(=S)Nc1ccc(NC(=O)c2cc3ccccc3o2)c(OC)c1 | 2.0% | 33.1% | ? | 1.2% | 4.47µM*
BrC/C=C/CBr | . | . | 1.7% | . | 13.0%
O=C(Nc1ccc(N2CCCCC2)cc1)c1ccccn1 | -14.3% | ? | 2µM* | -5.8% | 1.26µM*
S=c1nc(-c2ccc(Br)cc2)[nH]c2ccccc12 | -9.6% | 10.9% | -4.0% | 3.4% | ?
O=C(CN1CCN(c2ccccc2Cl)CC1)NC1CCCc2ccccc21 (centres undefined) | 0.8% | 10µM* | -1.7% | 3.0% | -0.5%
Cc1cc(C(=O)CSc2nnc3ccccn23)c(C)n1-c1ccccc1 | -3.7% | ? | 2.82µM* | -40.8% | 5.01µM*
CC(=O)c1ccc(Nc2cc(C)nc3c(C)cc(C)cc23)cc1 | ? | 8.91µM* | ? | 16.2% | ?
SMILES | HEK293 tox | GLP-1R inv ag | VP16 counter | GLP-1R agonist | RORgamma inh
CCOC(=O)C1(CCCc2ccccc2)CCN(Cc2ccn[nH]2)CC1 | 14.0% | 4.47µM* | 6.5% | 12.5% | -35.6%
COc1cc([N+](=O)[O-])ccc1NC(=O)CC1SC(=Nc2ccc(F)cc2)N(CCC2=CCCCC2)C1=O (centres undefined) | -8.8% | ? | ? | -0.3% | ?
CCN(CC)CCCNC(=O)CSc1nc2nc(C)c(Cc3ccccc3C)c(C)n2n1 | -5.4% | -14.9% | . | . | .
CCOc1ccc(-c2n[nH]c(C)c2-c2ccccc2OC)c(O)c1 | ? | 5.01µM* | ? | 5.0% | 2µM*
Cc1ccc(-n2c3c(cc(-c4nc(-c5ccc(Cl)cc5)cs4)c2=O)C(=O)CC(C)(C)C3)cc1C | 14.0% | 3.2% | . | . | .
N#CCCn1cc(/C=C2\NC(=S)N(c3ccccc3)C2=O)c(-c2ccc(-c3ccccc3)cc2)n1 | 1.0% | 7.94µM* | -6.9% | 0.5% | -18.9%
COc1ccc(C(=O)N/N=C/c2cc(Br)ccc2O)cc1OC | 35.6% | ? | 4.47µM* | -0.2% | 3.16µM*
CCCCNC(=S)NCc1ccc2[nH]c(C)cc2c1 | -10.7% | ? | ? | 4.0% | 10µM*
CC(O)CNCc1ccc(-c2ccccc2)cc1 (centres undefined) | 6.5% | 0.0% | -3.9% | 1.6% | -16.1%
O=C(CSc1nnc(CCc2ccccc2)n1-c1ccc(Cl)cc1)c1ccccc1 | ? | ? | ? | -0.3% | 11.2µM*
COc1ccc(C2C(C(=O)Nc3ccccc3)=C(C)Nc3nc(-c4ccccc4Cl)nn32)cc1OC (centres undefined) | -2.7% | -16.6% | . | . | .
COC(=O)NC(c1ccccc1)[C@@]1(C(=O)OC)CCCC1=O (some centres undefined) | . | . | 17.2%[10 µM] | . | 6.2%[10 µM]
CCOc1ccc(CC2S/C(=N/N=C/c3ccco3)NC2=O)cc1 (centres undefined) | -3.7% | -11.7% | -12.4% | -1.4% | ?
CCSC[C@H](NC(=O)[C@H](C)NC(=O)[C@@H](N)Cc1ccc(O)cc1)C(=O)N[C@@H](CC(=O)O)C(=O)N[C@H](C(=O)N[C@@H](C)C(=O)N[C@H](C(=O)N[C@@H](CSCC)C(=O)N[C@H](C(=O)N[C@H](C(=O)N[C@@H](Cc1cnc[nH]1)C(=O)N[C@@H](CCCNC(=N)N)C(=O)N[C@@H](CC(C)C)C(=O)N[C@@H](C)C(=O)NCC(=O)N[C@@H](CC(C)C)C(=O)N[C@@H](CC(C)C)C(=O)N[C@@H](CO)C(=O)N[C@@H](CCCNC(=N)N)C(=O)N[C@@H](CO)C(=O)NCC(=O)NCC(=O)N[C@H](C(=O)N[C@H](C(=O)N[C@@H](CCCCN)C(=O)N[C@@H](CC(N)=O)C(=O)N[C@@H](CC(N)=O)C(=O)N[C@@H](Cc1ccccc1)C(=O)N[C@H](C(=O)N1CCC[C@H]1C(=O)N[C@H](C(=O)N[C@@H](CC(N)=O)C(=O)N[C@H](C(=O)NCC(=O)N[C@@H](CO)C(=O)N[C@@H](CCCCN)C(=O)N[C@@H](C)C(=O)N[C@@H](Cc1ccccc1)C(N)=O)C(C)C)[C@@H](C)O)C(C)C)C(C)C)C(C)C)[C@@H](C)O)C(C)C)[C@@H](C)O)[C@@H](C)O | . | . | 1.7% | . | -2.7%
FC(F)(F)c1cccc(NC(=S)N(CCCN2CCCC2)Cc2cccn2Cc2ccc(Cl)cc2)c1 | -92.6% | 6.31µM* | ? | 2.7% | 14.1µM*
Cc1cc2ncc(-c3ccccc3)nc2cc1C | -0.4% | 0.5% | ? | -0.8% | ?
O=C(N/N=C\c1ccc(CNS(=O)(=O)c2ccccc2)o1)C(=O)Nc1ccc(F)cc1 | -17.4% | 2.3% | 16.4% | -14.0% | ?
C[C@H](NC(=O)c1nc[nH]c1C(=O)N[C@@H](Cc1ccccc1)C(=O)OCc1ccccc1)C(=O)OCc1ccccc1 | 0.6% | ? | ? | 3.4% | 11.2µM*
Cc1ccc(NC(=S)NCCc2ccccc2)nc1 | ? | ? | 5.01µM* | ? | 0.501µM*
O=C(NNc1ncccc1Cl)c1c(Cl)cccc1Cl | -15.8% | 2.8% | 14.1µM* | -14.7% | 3.98µM*
CC(C)(C)c1ccc(C(=O)NC(=S)N2CCCCCC2)cc1 | ? | 7.08µM* | 0.501µM* | 0.9% | 0.282µM*
O=C(N/N=C/C=C/c1ccco1)c1cccnc1 | 13.4% | 2.7% | 12.5% | -1.4% | -6.7%
CC(=O)OC[C@@H]1O[C@H](CCON=C(C)C)C=C[C@@H]1OC(C)=O | . | . | -7.3%[10 µM] | . | 0.0%[10 µM]
CCN(c1ccc(OC)cc1)S(=O)(=O)c1c(C(=O)N2CCCCCC2)c(C)n(C)c1C | 0.7% | -2.8% | . | . | .
Cc1ccc(/C=N/n2c(C3CCCCC3)n[nH]c2=S)s1 | 6.6% | 11.5% | 3.16µM* | -0.3% | 3.16µM*
Cn1cccc1CNCc1ccccc1Cl | 9.5% | 0.0% | 0.0% | 0.7% | 0.0%
Cc1ccc2nc(N(CCCN(C)C)C(=O)c3cc(-c4cccs4)nc4ccccc34)sc2c1 | ? | 2.51µM* | ? | 3.8% | 14.1µM*
Cc1ccc(OS(=O)(=O)c2ccccc2)c(/C=N/N=C2\NC(=O)C(C)S2)c1 (centres undefined) | ? | ? | 15.8µM* | -0.6% | 8.91µM*
